The supplement of paper PMC3545927
The list shows a part of the results. How many sequences the whole screen found active is unknown.

Molecular target: furin, P09958
Test: furin cleavage Z-score vs untreated control; higher = more cleavage, active = 3.5 or more, inactive = 1 or less, 8 variable residues between constant flanks
Procedure, shortened: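 Purified furin cleaved 8-mer peptides that were fused to a cDNA oligonucleotide and held on magnetic beads by their N-terminus. Each 0.01 ml reaction used a 1:10 enzyme:substrate ratio in 50 mM HEPES pH 7.5 with CaCl2 and NaCl and ran 7.5, 15 or 30 min. Released DNA was adapter-tagged by PCR and sequenced, and read counts gave abundance. The cleavage Z-score came from log counts against furin-free reactions, lowess-adjusted and scaled by median absolute deviation.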

Sequence of furin, P09958 (P09958 whole entry): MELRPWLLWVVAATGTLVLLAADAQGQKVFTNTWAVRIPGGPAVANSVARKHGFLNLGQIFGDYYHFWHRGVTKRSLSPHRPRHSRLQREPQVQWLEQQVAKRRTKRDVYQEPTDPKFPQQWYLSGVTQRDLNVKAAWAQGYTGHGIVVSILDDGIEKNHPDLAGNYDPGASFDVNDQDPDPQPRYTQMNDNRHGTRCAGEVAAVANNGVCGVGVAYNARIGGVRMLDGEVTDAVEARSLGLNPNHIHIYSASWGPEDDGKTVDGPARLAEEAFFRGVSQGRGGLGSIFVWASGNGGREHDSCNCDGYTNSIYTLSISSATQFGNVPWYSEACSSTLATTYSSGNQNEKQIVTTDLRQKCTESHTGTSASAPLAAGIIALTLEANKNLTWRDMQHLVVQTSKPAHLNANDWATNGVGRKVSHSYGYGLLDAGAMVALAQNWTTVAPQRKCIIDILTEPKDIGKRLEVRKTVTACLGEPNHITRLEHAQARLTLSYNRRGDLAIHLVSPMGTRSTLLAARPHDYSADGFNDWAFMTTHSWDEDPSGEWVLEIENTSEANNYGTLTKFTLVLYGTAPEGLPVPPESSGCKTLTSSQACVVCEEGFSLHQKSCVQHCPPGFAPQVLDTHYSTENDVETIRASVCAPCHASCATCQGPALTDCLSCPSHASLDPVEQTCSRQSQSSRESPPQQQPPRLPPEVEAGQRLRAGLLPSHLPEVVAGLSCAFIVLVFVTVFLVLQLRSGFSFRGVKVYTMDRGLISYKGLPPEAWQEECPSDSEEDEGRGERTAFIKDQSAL

B1: HC633 (peptide)
chain: CATGTYVYNHAGNASASA
7.5 min
  furin cleavage Z-score: -0.127 (inactive)
15 min
  furin cleavage Z-score: -1.41 (inactive)
30 min
  furin cleavage Z-score: -0.282 (inactive)

B2: FS-1771 (peptide)
chain: CARRARDMSSAGNASASA
7.5 min
  furin cleavage Z-score: 2.38
15 min
  furin cleavage Z-score: 4.53 (active)
30 min
  furin cleavage Z-score: 4.22 (active)

B3: HC668 (peptide)
chain: CAADGMVSKGAGNASASA
7.5 min
  furin cleavage Z-score: 0.272 (inactive)
15 min
  furin cleavage Z-score: 0.596 (inactive)
30 min
  furin cleavage Z-score: -0.245 (inactive)

B4: FS-1323 (peptide)
chain: CAFIGREKRSAGNASASA
7.5 min
  furin cleavage Z-score: 12 (active)
15 min
  furin cleavage Z-score: 10.8 (active)
30 min
  furin cleavage Z-score: 9.06 (active)

B5: FS-2225 (peptide)
chain: CARQDRSKGTAGNASASA
7.5 min
  furin cleavage Z-score: 0.0348 (inactive)
15 min
  furin cleavage Z-score: -0.0846 (inactive)
30 min
  furin cleavage Z-score: -0.182 (inactive)

B6: FS-1517 (peptide)
chain: CADPMLEKRSAGNASASA
7.5 min
  furin cleavage Z-score: -0.771 (inactive)
15 min
  furin cleavage Z-score: -0.469 (inactive)
30 min
  furin cleavage Z-score: 0.309 (inactive)

B7: FS-1494 (peptide)
chain: CATLDRSKRNAGNASASA
7.5 min
  furin cleavage Z-score: 10.9 (active)
15 min
  furin cleavage Z-score: 11.2 (active)
30 min
  furin cleavage Z-score: 9.22 (active)

B8: FS-98 (peptide)
chain: CATLDREKRSAGNASASA
7.5 min
  furin cleavage Z-score: 9.65 (active)
15 min
  furin cleavage Z-score: 10.6 (active)
30 min
  furin cleavage Z-score: 9.73 (active)

B9: FS-178 (peptide)
chain: CAMLSPEKRSAGNASASA
7.5 min
  furin cleavage Z-score: 0.073 (inactive)
15 min
  furin cleavage Z-score: -0.325 (inactive)
30 min
  furin cleavage Z-score: 0.835 (inactive)

B10: FS-1129 (peptide)
chain: CAGSQWEKRSAGNASASA
7.5 min
  furin cleavage Z-score: 1.1
15 min
  furin cleavage Z-score: -0.464 (inactive)
30 min
  furin cleavage Z-score: -0.295 (inactive)

B11: FS-1115 (peptide)
chain: CADQEREKRSAGNASASA
7.5 min
  furin cleavage Z-score: 2.32
15 min
  furin cleavage Z-score: 3.5 (active)
30 min
  furin cleavage Z-score: 5.3 (active)

B12: HC321 (peptide)
chain: CADMMMNWSPAGNASASA
7.5 min
  furin cleavage Z-score: -1.68 (inactive)
15 min
  furin cleavage Z-score: -0.337 (inactive)
30 min
  furin cleavage Z-score: -0.211 (inactive)

B13: HC1119 (peptide)
chain: CANRLIAFASAGNASASA
7.5 min
  furin cleavage Z-score: 0.982 (inactive)
15 min
  furin cleavage Z-score: 0.0869 (inactive)
30 min
  furin cleavage Z-score: 0.661 (inactive)

B14: HC577 (peptide)
chain: CAPYYKRYISAGNASASA
7.5 min
  furin cleavage Z-score: -0.596 (inactive)
15 min
  furin cleavage Z-score: 1.03
30 min
  furin cleavage Z-score: 0.43 (inactive)

B15: HC2400 (peptide)
chain: CAEVPCHRCSAGNASASA
7.5 min
  furin cleavage Z-score: -0.164 (inactive)
15 min
  furin cleavage Z-score: 1.15
30 min
  furin cleavage Z-score: 0.38 (inactive)

B16: FS-412 (peptide)
chain: CAEGHRPRRPAGNASASA
7.5 min
  furin cleavage Z-score: -0.592 (inactive)
15 min
  furin cleavage Z-score: -1.65 (inactive)
30 min
  furin cleavage Z-score: -2.58 (inactive)

B17: FS-1582 (peptide)
chain: CAACIRKRRLAGNASASA
7.5 min
  furin cleavage Z-score: 8.2 (active)
15 min
  furin cleavage Z-score: 8.28 (active)
30 min
  furin cleavage Z-score: 8.96 (active)

B18: HC1252 (peptide)
chain: CAAEAAGRRLAGNASASA
7.5 min
  furin cleavage Z-score: -0.023 (inactive)
15 min
  furin cleavage Z-score: -0.0869 (inactive)
30 min
  furin cleavage Z-score: -1.21 (inactive)

B19: FS-1307 (peptide)
chain: CAARHRPRRLAGNASASA
7.5 min
  furin cleavage Z-score: 8.25 (active)
15 min
  furin cleavage Z-score: 10.2 (active)
30 min
  furin cleavage Z-score: 9.03 (active)

B20: FS-697 (peptide)
chain: CANLSRNRRLAGNASASA
7.5 min
  furin cleavage Z-score: 2.54
15 min
  furin cleavage Z-score: 6.24 (active)
30 min
  furin cleavage Z-score: 6.91 (active)

B21: FS-1134 (peptide)
chain: CAKRAAVRRLAGNASASA
7.5 min
  furin cleavage Z-score: -0.242 (inactive)
15 min
  furin cleavage Z-score: -0.206 (inactive)
30 min
  furin cleavage Z-score: 1.42

B22: FS-423 (peptide)
chain: CAGDIRVRRLAGNASASA
7.5 min
  furin cleavage Z-score: 3.94 (active)
15 min
  furin cleavage Z-score: 5.14 (active)
30 min
  furin cleavage Z-score: 6.57 (active)

B23: HC548 (peptide)
chain: CAAWYLKGKWAGNASASA
7.5 min
  furin cleavage Z-score: -0.848 (inactive)
15 min
  furin cleavage Z-score: -0.178 (inactive)
30 min
  furin cleavage Z-score: -0.813 (inactive)

B24: HC1418 (peptide)
chain: CAHSAKSKFGAGNASASA
7.5 min
  furin cleavage Z-score: -0.464 (inactive)
15 min
  furin cleavage Z-score: -0.415 (inactive)
30 min
  furin cleavage Z-score: -0.702 (inactive)

B25: HC2094 (peptide)
chain: CAVVCCSMSKAGNASASA
7.5 min
  furin cleavage Z-score: -0.242 (inactive)
15 min
  furin cleavage Z-score: -0.54 (inactive)
30 min
  furin cleavage Z-score: -1.3 (inactive)

B26: HC702 (peptide)
chain: CAHGAGTRTIAGNASASA
7.5 min
  furin cleavage Z-score: 1.09
15 min
  furin cleavage Z-score: 1.35
30 min
  furin cleavage Z-score: -2.29 (inactive)

B27: FS-749 (peptide)
chain: CAALSRPRRLAGNASASA
7.5 min
  furin cleavage Z-score: 2.43
15 min
  furin cleavage Z-score: 5.44 (active)
30 min
  furin cleavage Z-score: 2.14
